The campaign covered roughly 310,000 compounds. About 14,000 (4.5%) showed an effect of 50% or more. The effect is printed as a negative number. This excerpt belongs to a sample that is enriched for strong results.
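Further: peak tail current of the secondary pulse compared with the same well before compound.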

human ether-à-go-go-related gene (hERG) potassium channel, sequence (Q12809 whole entry, looked up): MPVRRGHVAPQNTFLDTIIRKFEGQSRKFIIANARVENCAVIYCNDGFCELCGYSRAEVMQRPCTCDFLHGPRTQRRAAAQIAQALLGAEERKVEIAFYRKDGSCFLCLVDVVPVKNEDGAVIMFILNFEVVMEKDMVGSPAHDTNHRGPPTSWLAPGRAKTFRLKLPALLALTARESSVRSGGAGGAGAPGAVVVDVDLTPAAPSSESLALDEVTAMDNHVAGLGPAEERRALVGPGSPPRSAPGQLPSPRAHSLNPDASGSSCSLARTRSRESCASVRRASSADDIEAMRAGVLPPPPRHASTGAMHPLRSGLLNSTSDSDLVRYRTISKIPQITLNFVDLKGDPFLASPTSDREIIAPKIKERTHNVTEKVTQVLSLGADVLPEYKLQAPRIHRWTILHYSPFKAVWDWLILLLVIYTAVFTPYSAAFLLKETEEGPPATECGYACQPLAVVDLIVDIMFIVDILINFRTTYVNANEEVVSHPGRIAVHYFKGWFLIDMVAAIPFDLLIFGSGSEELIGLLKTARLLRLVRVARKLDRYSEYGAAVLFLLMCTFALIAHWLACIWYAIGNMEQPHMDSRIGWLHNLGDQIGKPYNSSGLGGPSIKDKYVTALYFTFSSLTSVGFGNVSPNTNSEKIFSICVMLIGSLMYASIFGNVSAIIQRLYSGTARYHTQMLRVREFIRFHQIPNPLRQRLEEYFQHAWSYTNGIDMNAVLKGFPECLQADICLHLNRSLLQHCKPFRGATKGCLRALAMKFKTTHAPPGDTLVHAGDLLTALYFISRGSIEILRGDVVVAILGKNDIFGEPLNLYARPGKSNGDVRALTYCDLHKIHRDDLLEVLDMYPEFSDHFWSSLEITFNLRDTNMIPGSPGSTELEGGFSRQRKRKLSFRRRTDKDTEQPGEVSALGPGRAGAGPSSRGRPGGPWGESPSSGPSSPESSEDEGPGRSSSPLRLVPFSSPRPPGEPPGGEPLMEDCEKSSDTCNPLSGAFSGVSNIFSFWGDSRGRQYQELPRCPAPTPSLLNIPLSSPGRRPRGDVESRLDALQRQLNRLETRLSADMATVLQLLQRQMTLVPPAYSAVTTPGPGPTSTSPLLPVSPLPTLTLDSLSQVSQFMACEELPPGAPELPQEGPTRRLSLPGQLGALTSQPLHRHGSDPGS

This experiment addresses human ether-à-go-go-related gene (hERG) potassium channel (human, UniProt Q12809). Description: primary screen, population patch clamp on CHO cells stably expressing hERG; higher = less effect of the substance.
As to `Cn1nc(C(F)(F)F)c(-c2ccccc2)c1NC(=O)CSCC(=O)O`, the “hERG current change (%, negative = inhibition) at 10uM” value was determined as 12.2%. The figure for `COc1ccc(C)cc1N(C(=O)COc1cccc(F)c1)c1nc2ccccc2s1` is -27.2%; for `N#CC(C#N)=C1C=CC=CN1/C(=C\c1ccco1)C(=O)c1ccc(Cl)cc1` it is -36%; for `Cc1cccc(NS(=O)(=O)c2cccc(C(=O)N3CCN(c4ccccn4)CC3)c2)c1` it is -22.7%. `O=C1NC2(CCc3ccccc32)C(=O)N1CCOc1ccc(Cl)cc1` (centres unmarked): the “hERG current change (%, negative = inhibition) at 10uM” value is on record as -29.8%.

With `Cc1onc(-c2ccccc2)c1C(=O)NCC(O)c1ccccc1` (centres unmarked), the “hERG current change (%, negative = inhibition) at 10uM” value is 5%. The figure for `CN(CC(=O)Nc1ccccc1Sc1ccccc1)Cc1nc2ccccc2c(=O)[nH]1` is -37.1%; for `CSCCC(NC(=O)COc1ccccc1)C(=O)N(C)Cc1ccc(Cl)cc1Cl` (centres unmarked) it is -24.5%. The figure for `COc1ccccc1/C=C/CN1CCCC(CO)(Cc2cccc(Cl)c2)C1` (centres unmarked) is -69.6%; for `COC(=O)C1=C(N)Oc2cc(C)n(Cc3cccnc3)c(=O)c2C1c1ccc(OC)c(OC)c1` (centres unmarked) it is -19%; for `Cn1c(=O)n(C)c2cc([N+](=O)[O-])c(N3CCN(C(=O)c4ccc(Cl)cc4)CC3)cc21` it is -65.9%.

Consider `CCC(C(=O)Nc1ccc(C)cc1)c1ccccc1` (centres unmarked), for which the “hERG current change (%, negative = inhibition) at 10uM” value amounted to 19.1%. As for `Cc1ccc(Cn2cc(C(=O)c3ccc(F)cc3)c(=O)c3cc4c(cc32)OCCO4)cc1`, the “hERG current change (%, negative = inhibition) at 10uM” value is recorded as -57.1%. Turning to `Cc1ccc(NC2c3ccccc3C(=O)N2CCN2CCOCC2)cc1` (centres unmarked), the “hERG current change (%, negative = inhibition) at 10uM” value is -12.9%. The figure for `COc1ccc(C(=O)C2CCCN(Cc3ccc4c(c3)OCCO4)C2)cc1F` (centres unmarked) is -74.7%; for `Cc1ccc(S(=O)(=O)N2CCOCC2)cc1C(=O)NCc1ccccc1CN1CCCC1` it is -53%; for `COc1ccccc1/C=C/[C@@H]1C[C@H]2CN(Cc3cccc(Cl)c3)C(=O)[C@]23CCCN13` it is -75.4%. Take `COc1ccc(CCN2CNc3c(c(=O)n(C)c(=O)n3C)C2)cc1`: the “hERG current change (%, negative = inhibition) at 10uM” value is -17.5%. Take `O=C(CN1CCCC1)NCC(=O)Nc1ccc(F)cc1`: the “hERG current change (%, negative = inhibition) at 10uM” value is on record as 8.87%. On to `O=C(N[C@H]1CCC(=O)N(CCSc2ccc(Br)cc2)CC1)OCc1ccccc1`, for which the “hERG current change (%, negative = inhibition) at 10uM” value was -29.2%.

Take `Cn1ccnc1SCCNC(=O)C1CCC(=O)N(Cc2ccc(Cl)cc2)C1` (centres unmarked): the “hERG current change (%, negative = inhibition) at 10uM” value is given as -3.3%. With `Cc1ccccc1NC(=O)C(Cc1ccccc1)n1cccc1` (centres unmarked), the “hERG current change (%, negative = inhibition) at 10uM” value turned out to be -0.159%. Take `CCOC(=O)c1ccc(NC(=O)c2ccc3c(c2)C(=O)N(CC2CCCO2)C3=O)cc1` (centres unmarked): the “hERG current change (%, negative = inhibition) at 10uM” value was found to be -1.87%. Regarding `CN(C)S(=O)(=O)c1ccc(Cl)c(NC(=O)CN2CCc3ccccc3C2)c1`, the “hERG current change (%, negative = inhibition) at 10uM” value is recorded as -12.7%.

As to `CC1CC1C(=O)OCC(=O)Nc1cccc(S(=O)(=O)NC2=NCCCCC2)c1` (centres unmarked), the “hERG current change (%, negative = inhibition) at 10uM” value was -7.64%. The figure for `O=C1SCCC1NC(=O)C(c1ccccc1)c1ccccc1` (centres unmarked) is 3.15%; for `Cn1c2ccccc2c2nnc(NN)nc21` it is 12.2%. The figure for `O=C(Nc1cccnc1)c1cc2cc(Br)ccc2o1` is 8.93%; for `COc1ccc(OC)c(-c2csc(NC(=O)Cc3ccccc3OC)n2)c1` it is -0.305%. As for `CC(C)CN(CCCNC(=O)CN1N=C(c2ccc(Cl)cc2)CCC1=O)CC(C)C`, the figure is -21.8%; as for `COc1ccc(-c2nc(CNS(=O)(=O)c3ccc(OC)c(OC)c3)cs2)cc1`, -1.76%.

As for `O=C(COC(=O)c1cccnc1Nc1ccccc1F)NCCN1C(=O)CSC1=O`, the “hERG current change (%, negative = inhibition) at 10uM” value is recorded as -27.7%. The figure for `O=C(NCCCn1ccnc1)c1ccc(C(F)(F)F)cc1` is -10.8%; for `CCc1nn(CC(=O)NCCCN2CCN(C)CC2)c(=O)c2cc3sccc3n12` it is 7.04%; for `CCN(CC)S(=O)(=O)c1cccc(-c2nnc(SCc3nc4ccccc4s3)o2)c1` it is -3.82%. On to `Cc1nc2c(ccc3nc(NC(=O)c4ccc(S(=O)(=O)N(C)C)cc4)sc32)s1`, for which the “hERG current change (%, negative = inhibition) at 10uM” value is recorded as 15.2%.

As to `NC(=S)N/N=C1\CC(c2ccc3c(c2)OCCO3)Oc2ccc(F)cc21` (centres unmarked), the “hERG current change (%, negative = inhibition) at 10uM” value stood at 12.9%. As to `O=C(N/N=C/c1ccccc1OCc1ccccc1)c1cccs1`, the “hERG current change (%, negative = inhibition) at 10uM” value is listed as 5.13%.

For the compound `CN(C)S(=O)(=O)c1cccc(-c2nn(-c3ccccc3)cc2/C=C(/C#N)C(=O)NCc2ccco2)c1`, the “hERG current change (%, negative = inhibition) at 10uM” value is -26.9%. The figure for `COc1ccc(-c2noc(CCC(=O)NC3CCN(Cc4ccccc4)CC3)n2)cc1` is -45.7%; for `CC(C)CN1CCN(Cc2cccc3nccnc23)CC1CCO` (centres unmarked) it is -8.4%; for `c1ccc2c(CN3CCCCC3)c[nH]c2c1` it is -38%.

For `O=C(CN(C(=O)c1ccccc1Cl)N1C(=O)CCCC1=O)c1ccc(Cl)cc1`, the “hERG current change (%, negative = inhibition) at 10uM” value came to 7.29%. As for `CC(=O)N1N=C(c2ccccc2)CC1c1ccc2c(c1)OCO2` (centres unmarked), the figure is 1.98%; as for `O=C(COc1ccc(Br)cc1)N1CCCCCC1`, -22.9%; as for `O=[N+]([O-])c1ccccc1S(=O)(=O)Oc1ccc(/C=N/n2cnnc2)cc1`, -40.6%. The figure for `COc1cccc(CNC(=O)CCNS(=O)(=O)c2ccc(Br)s2)c1` is -10.2%; for `O=C(O)C(=O)O.c1ccc(COc2ccc(OCCCCN3CCCCC3)cc2)cc1` it is -70.5%. As for `O=C(/C=C/c1cccc(F)c1)Nc1cc(S(=O)(=O)N2CCOCC2)ccc1N1CCCC1`, the figure is -57.7%. Take `O=C(Nc1cccc(Cl)c1)/C(=C\c1cccnc1)NC(=O)c1ccco1`: the “hERG current change (%, negative = inhibition) at 10uM” value is given as -67%. With `COc1ccccc1OCC(=O)NCC(c1cccs1)N1CCOCC1` (centres unmarked), the “hERG current change (%, negative = inhibition) at 10uM” value is reported as -4.48%.

In the case of `O=C(CN1CCN(S(=O)(=O)c2ccc(Br)cc2)CC1)N/N=C/c1ccc(Cl)c([N+](=O)[O-])c1`, the “hERG current change (%, negative = inhibition) at 10uM” value is -17.9%. The figure for `CNCc1c(OCc2ccccc2F)ccc2ccccc12.Cl` is -63.5%; for `CCOc1cc(CN2CCC(n3nccc3NC(=O)C3CC3)CC2)ccc1O` it is -22%. The figure for `CC(C)c1ccc(S(=O)(=O)N2CCN(C(=O)C3CCCC3)CC2)cc1` is 2.78%; for `COc1cc([N+](=O)[O-])ccc1NC(=O)CN1CCCC1` it is 3.84%; for `COc1ccc(OCCOC(=O)C(C)NS(=O)(=O)c2ccc(NC(C)=O)cc2)cc1` (centres unmarked) it is -7.73%. As for `O=C(NCCO)c1nc(NCCO)c2ccccc2n1`, the figure is 10.3%; as for `O=c1c2ccccc2oc2ccc(-c3ccc4[nH]ccc4c3)cc12`, -2.53%.

Consider `O=C1CCNc2c(Cl)cc(Cl)cc21`, for which the “hERG current change (%, negative = inhibition) at 10uM” value is recorded as -2.74%. Turning to `O=C(Nc1ccc(CN2CCOCC2)cc1)c1ccc(-c2ccc(Cl)cc2Cl)o1`, the “hERG current change (%, negative = inhibition) at 10uM” value was determined as -7.54%. Consider `CCN(CC)CCN(C(=O)Cn1nnc(-c2ccc(C)o2)n1)C(C(=O)NC(C)(C)C)c1cccs1` (centres unmarked), for which the “hERG current change (%, negative = inhibition) at 10uM” value turned out to be -41.6%.

In the case of `COc1ccc(-c2nn(-c3ccccc3)cc2/C=C2/SC(=S)N(Cc3ccco3)C2=O)c(C)c1`, the “hERG current change (%, negative = inhibition) at 10uM” value is listed as 8.73%. As for `COc1ccc(/C=N/NC(=O)c2c(C)n(C)c3ccc(OC)cc23)c(OC)c1`, the figure is -14.3%; as for `O=C(NCC1CCN(Cc2ccccc2F)CC1)Nc1cc(F)ccc1F`, -59.9%; as for `Cc1ccc(S(=O)(=O)N2CCN(CC(=O)N/N=C\c3ccncc3)CC2)cc1`, -66.8%. As for `COC(=O)c1ccc(-c2noc(CN(C)CC3CCCCO3)n2)cc1` (centres unmarked), the figure is 11.3%. With `O=C(c1cccc(Cl)c1)N1CCC(C(=O)N2CCN(Cc3ccccc3)CC2)CC1`, the “hERG current change (%, negative = inhibition) at 10uM” value was -56.2%. For `O=C(CSc1nc2ccc(Cl)cc2[nH]1)NCc1ccco1`, the “hERG current change (%, negative = inhibition) at 10uM” value is listed as -51.8%. As for `CC(C)Cn1c(-c2ccco2)csc1=Nc1cccnc1`, the figure is 8.45%; as for `N#Cc1cn(CC(=O)N2CCCC2)c2ccccc12`, 8.6%. The figure for `Cc1onc(-c2ccccc2)c1C(=O)Nc1sccc1C#N` is 7.27%. The figure for `CN(C(=O)N1CCN(c2ccccn2)CC1)c1ccccc1` is 7.47%; for `CCOCC(=O)Nc1nnc(SCCOC)s1` it is -0.419%. Regarding `CCOc1cccc2sc(N(CCN(CC)CC)C(=O)c3cccc(N4C(=O)CCC4=O)c3)nc12.Cl`, the “hERG current change (%, negative = inhibition) at 10uM” value is -68.4%.

Take `CCOC(=O)CSc1cc(C(F)(F)F)nc(-c2ccccn2)n1`: the “hERG current change (%, negative = inhibition) at 10uM” value is reported as -31.5%. Consider `O=C(O)/C=C/C(=O)N1CCN(c2ccccc2F)CC1`, for which the “hERG current change (%, negative = inhibition) at 10uM” value amounted to 7.85%. The figure for `Clc1ccc(CN=C2Nc3ccccc3CS2)cc1` is 14.9%; for `Cc1ccc(C(CNC(=O)C(=O)Nc2ccc3c(c2)OCCO3)N2CCN(C)CC2)cc1` (centres unmarked) it is -55.5%. The figure for `Cc1ccc(C(=O)NC2CCN(CC(=O)Nc3cccc([N+](=O)[O-])c3)CC2)cc1` is -71.4%; for `CC(C)C(=O)OCC(=O)Nc1ccc(N=Nc2ccccc2)cc1` it is 4.2%. As for `C=C1CCN([C@@H](CC(C)C)C(=O)O)S(=O)(=O)c2ccccc21`, the figure is 22.6%; as for `COc1cccc(CNC(=O)CCC2CCCN(C(=O)Cc3ccccc3F)C2)c1` (centres unmarked), -7.61%.

For the origin of these results see PMC4336329 (PLoS ONE, 2015).
